30 molecules from the supplement of paper PMC13380429 can be followed below.

Molecules are shown by their SMILES.

In test [1] the test system is Vero E6 infected with SARS-CoV-2. Nature of the test: morphology score (similarity to uninfected cells); higher = more like uninfected cells. The conditions noted are these: 24 h.
Test [2] shares this test system. Nature of the test: SARS-CoV-2 infection rate relative to infected DMSO; higher = more infection, active = 60 or less. The note with it: 24 h.

For the molecule `OC[C@H]1O[C@H](O[C@H]2[C@H](O)[C@@H](O)[C@H](O)O[C@@H]2CO)[C@H](O)[C@@H](O)[C@@H]1O` [D-(+)-maltose] (10 µM), the morphology score in test [1] came out at 0.129. The SARS-CoV-2 infection rate in test [2] was 86% (inactive).

For `COC(=O)[C@@H](N)CCCNC(=N)N[N+](=O)[O-]` (10 µM), in test [1], the morphology score came to 0.125. Also, the SARS-CoV-2 infection rate in test [2] was 98.5% (inactive).

On to `NC(CO)C(=O)NNCc1ccc(O)c(O)c1O` (stereo not given) [benserazide] (10 µM), for which the morphology score in test [1] is -0.102. In test [2], the SARS-CoV-2 infection rate was 96.5% (inactive).

As to `Cc1cc(=O)oc2c(C=O)c(O)ccc12` (10 µM), in test [1], the morphology score turned out to be 0.206. Moreover, the SARS-CoV-2 infection rate in test [2] was 106% (inactive).

`CC1(C)CC(Oc2ccc(-c3ccc(-c4cn[nH]c4)cc3O)nn2)CC(C)(C)N1` (10 µM) displayed a morphology score in test [1] of -0.373. For the same molecule, the SARS-CoV-2 infection rate in test [2] is 120% (inactive).

`C[C@@H]1O[C@@H]1P(=O)(O)O` (10 µM): in test [1], the morphology score was 0.00316. For the same molecule, the SARS-CoV-2 infection rate in test [2] was 104% (inactive).

In test [1], `CCCN(CCC)[C@H]1CCc2ccc(O)cc2C1` [7-hydroxy-DPAT] (10 µM) came in with a morphology score of -0.355. The SARS-CoV-2 infection rate in test [2] was 122% (inactive).

`O=C(C(c1ccccc1)c1ccccc1)N1CCN(CC(O)COc2cccc3ncccc23)CC1` (stereo not given) [dofequidar] (10 µM): the morphology score in test [1] came to 0.14. For the same molecule, the SARS-CoV-2 infection rate in test [2] is 89.5% (inactive).

`C[n+]1cc2c3c(ccc2c2ccc4cc5c(cc4c21)OCO5)OCO3` [sanguinarium-chloride] (10 µM) showed a morphology score in test [1] of -0.0249. Moreover, the SARS-CoV-2 infection rate in test [2] is 94.5% (inactive).

In test [1], `CN1C(=O)N(c2cc(Cl)cc(Cl)c2)C(=O)[C@]12CN(c1ccc(C(=O)O)cn1)C[C@H]2c1ccc(C#N)cc1` (10 µM) gave a morphology score of 0.0204. For the same molecule, the SARS-CoV-2 infection rate in test [2] is 114% (inactive).

For `O=C1CCCC(=O)C1C(=O)c1ccc(C(F)(F)F)cc1[N+](=O)[O-]` [nitisinone] (10 µM), the morphology score in test [1] amounted to 0.0537. For the same molecule, in test [2], the SARS-CoV-2 infection rate was 110% (inactive).

On to `Nc1ncnc2c1c(-c1cnc3[nH]ccc3c1)nn2C1CCCC1` (10 µM), for which the morphology score in test [1] is -0.0498. Also, the SARS-CoV-2 infection rate in test [2] was 114% (inactive).

Regarding `OC(c1ccccc1)C1CCN(CCc2ccccc2)CC1` (stereo not given) (10 µM), the morphology score in test [1] is -0.103. Moreover, the SARS-CoV-2 infection rate in test [2] is 106% (inactive).

Regarding `N=C(N)Nc1ccc(C(=O)Oc2ccc3cc(C(=N)N)ccc3c2)cc1` [nafamostat] (10 µM), the morphology score in test [1] stood at 0.172. In test [2], the SARS-CoV-2 infection rate was 108% (inactive).

As to `CS(=O)(=O)c1ccc(-c2cnc(NCc3ccco3)n3cnnc23)cc1` (10 µM), in test [1], the morphology score was 0.197. For the same molecule, the SARS-CoV-2 infection rate in test [2] was 83% (inactive).

Consider `CC=C1C(=O)C[C@H]2[C@@H]3CCC4=CC(=O)CC[C@]4(C)[C@H]3CC[C@]12C` (10 µM), for which, in test [1], the morphology score turned out to be 0.0492. The SARS-CoV-2 infection rate in test [2] was 91% (inactive).

`c1ccc2c(CCNc3ccc(Nc4ccncc4)cc3)c[nH]c2c1` [serdemetan] (10 µM): the morphology score in test [1] was 0.933. Also, the SARS-CoV-2 infection rate in test [2] was 37.5% (active).

`Nc1nc(Cl)nc2c1ncn2[C@@H]1O[C@H](CO)[C@@H](O)[C@@H]1F` [clofarabine] (0.833333 µM) showed a morphology score in test [1] of 0.11. Also, the SARS-CoV-2 infection rate in test [2] is 94.5% (inactive).

In turn, `CNCc1ccc(C)c(NC(=O)c2ccc(Nc3nc(-c4ccccc4)c4ccccc4n3)cc2)c1` (0.833333 µM) returned a morphology score in test [1] of 0.213. For the same molecule, in test [2], the SARS-CoV-2 infection rate is 98% (inactive).

Consider `CS(=O)(=O)n1cc2c(n1)CN([C@H]1CO[C@H](c3cc(F)ccc3F)[C@@H](N)C1)C2` [omarigliptin] (10 µM), for which, in test [1], the morphology score came out at 0.198. In addition, the SARS-CoV-2 infection rate in test [2] is 107% (inactive).

The molecule `CCN(CC)CCOc1ccccc1C(=O)CCc1ccccc1` [etafenone] (10 µM) returned a morphology score in test [1] of 0.151. Besides, the SARS-CoV-2 infection rate in test [2] is 97.5% (inactive).

With `CN(N=O)C(=O)N[C@@H](C=O)[C@@H](O)[C@H](O)[C@H](O)CO` [streptozotocin] (10 µM), the morphology score in test [1] was determined as 0.0397. The SARS-CoV-2 infection rate in test [2] was 96% (inactive).

The molecule `C[N+](C)(C)CCCCCC[N+](C)(C)C` [hexamethonium] (10 µM) came in with a morphology score in test [1] of -0.257. In test [2], the SARS-CoV-2 infection rate was 114% (inactive).

On to `OCCN1CCN(CC/C=C2/c3ccccc3Sc3ccc(Cl)cc32)CC1` [zuclopenthixol] (0.833333 µM), for which the morphology score in test [1] was 0.0109. Further, in test [2], the SARS-CoV-2 infection rate is 110% (inactive).

As to `[NH-]c1c[n+](N2CCOCC2)no1` [linsidomine] (10 µM), the morphology score in test [1] is -0.0679. Besides, in test [2], the SARS-CoV-2 infection rate was 117% (inactive).

`CCCc1c(OCCCOc2ccc(OCC(=O)O)cc2)ccc(C(C)=O)c1O` (10 µM) gave a morphology score in test [1] of 0.0635. The SARS-CoV-2 infection rate in test [2] was 106% (inactive).

On to `CCN(CC)C(=O)N1CCN(C)CC1` [diethylcarbamazine] (10 µM), for which the morphology score in test [1] amounted to 0.035. For the same molecule, the SARS-CoV-2 infection rate in test [2] is 104% (inactive).

The molecule `COCCN1CCN(Cc2ccc(-c3n[nH]c4c3C(=O)c3c(NC(=O)NN5CCOCC5)cccc3-4)cc2)CC1` (10 µM) showed a morphology score in test [1] of -0.35. Also, the SARS-CoV-2 infection rate in test [2] is 117% (inactive).

In test [1], `CCc1ccc(C(=O)C(C)CN2CCCCC2)cc1` (stereo not given) [eperisone] (10 µM) yielded a morphology score of 0.374. For the same molecule, the SARS-CoV-2 infection rate in test [2] was 80% (inactive).

In test [1], `COc1ccc(C2CC(c3ccccc3)=NN2c2ccc(S(N)(=O)=O)cc2)cc1` (stereo not given) (10 µM) returned a morphology score of 0.152. Also, the SARS-CoV-2 infection rate in test [2] is 87% (inactive).
